Screening results from PubChem.
Mdm2 MdmX PPI: disrupts the human Mdm2-MdmX interaction; 330,000 compounds, 3% hits; inhibition, % at 8 µM; SaOS-2 split-luciferase Mdm2/MdmX complementation, luminescence;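 active = inhibition of at least 50% at 8 µM in the primary screen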
Target sequence (O15151 whole entry, looked up): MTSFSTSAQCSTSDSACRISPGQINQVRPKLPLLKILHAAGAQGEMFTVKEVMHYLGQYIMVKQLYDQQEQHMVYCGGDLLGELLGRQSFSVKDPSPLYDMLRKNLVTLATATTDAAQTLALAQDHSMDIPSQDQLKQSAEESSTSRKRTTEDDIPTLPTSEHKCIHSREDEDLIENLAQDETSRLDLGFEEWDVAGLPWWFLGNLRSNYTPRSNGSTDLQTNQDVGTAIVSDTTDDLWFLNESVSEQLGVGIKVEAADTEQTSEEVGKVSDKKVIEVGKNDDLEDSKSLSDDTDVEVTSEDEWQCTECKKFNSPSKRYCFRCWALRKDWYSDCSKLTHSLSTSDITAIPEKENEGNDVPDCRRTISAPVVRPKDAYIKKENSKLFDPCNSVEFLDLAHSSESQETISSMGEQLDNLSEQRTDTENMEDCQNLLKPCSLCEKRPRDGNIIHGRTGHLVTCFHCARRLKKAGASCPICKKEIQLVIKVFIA
Target sequence (Q00987 whole entry, looked up): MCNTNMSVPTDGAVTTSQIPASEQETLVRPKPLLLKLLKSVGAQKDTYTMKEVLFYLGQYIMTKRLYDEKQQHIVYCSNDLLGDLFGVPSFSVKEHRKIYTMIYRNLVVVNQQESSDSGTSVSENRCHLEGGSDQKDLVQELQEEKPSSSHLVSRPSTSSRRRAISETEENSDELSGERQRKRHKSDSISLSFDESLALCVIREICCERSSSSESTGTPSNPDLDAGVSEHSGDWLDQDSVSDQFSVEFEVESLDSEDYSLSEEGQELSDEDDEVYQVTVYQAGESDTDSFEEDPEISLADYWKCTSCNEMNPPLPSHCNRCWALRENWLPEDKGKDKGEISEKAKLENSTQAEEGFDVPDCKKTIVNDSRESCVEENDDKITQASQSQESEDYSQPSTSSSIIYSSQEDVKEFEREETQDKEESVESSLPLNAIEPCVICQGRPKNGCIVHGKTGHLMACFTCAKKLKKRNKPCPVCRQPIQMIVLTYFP
LGR2 inh: Drosophila LGR2 receptor signaling inhibition | HEK293 LGR2, CRE-luciferase, bursicon-stimulated, 4 h | inhibition, % at 9.99 µM | 380,000 compounds, 0.35% hits | AID 720647;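 active = drop in luminescence signal, shown as inhibition above about 50% in the replicate tests, limit read from the data, passing the limit was not always enough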;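 note: agonist challenge used bursicon conditioned medium at about half maximal strength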
CF NFkB block: cystic fibrosis NF-kB activation inhibition; KKLEB NF-kB-GFP reporter, PAF-induced, GFP fluorescence overnight; AID 588850; 360,000 compounds, 0.86% hits; inhibition, % at 5 µM;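 active = at least 50% inhibition at 5 µM, scaled per plate between neutral and stimulator controls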;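 note: PAF is a Pseudomonas aeruginosa culture filtrate used as stimulus; plate controls were PAF-stimulated DMSO wells for no effect and unstimulated DMSO wells for full effect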
Peg3 promoter: inhibitors of Peg3 promoter; HeLa PEG-Prom luciferase reporter, luminescence, overnight; 360,000 compounds, 1.7% hits; AID 588405; inhibition, % at 20 µM;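 active = inhibition of at least 50% at 20 µM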
HSP90 inh: blocks HSP90-mediated luciferase refolding in reticulocyte lysate; Rabbit reticulocyte lysate, luciferase refolding luminescence, 3 h; inhibition, % at 5.6 µM; 290,000 compounds, 0.91% hits;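 active = inhibition above the screen-wide mean plus 3 SD, computed separately per campaign, cut at about 16% in these data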;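 note: 0% = DMSO wells and 100% = 60 µM geldanamycin wells; inhibitors lower the luminescence because luciferase stays unfolded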
KKLEB tox: reduces viability of KKLEB cystic fibrosis airway cells; KKLEB CF airway cells viability, ATPlite luminescence, overnight; stronger effect = lower value; cells stimulated with P. aeruginosa culture filtrate; activity change (cytotoxicity), % at 5 µM; 360,000 compounds, 0.36% hits; AID 602141;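 active = corrected activity change at or below -50% at 5 µM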
Mdm2 MdmX conf: confirmation of human Mdm2/MdmX interaction inhibitors | shares compounds with Mdm2 MdmX PPI | Mdm2-MdmX binding, luminescent assay | inhibition, % at 8 µM | 10,000 compounds, 55% hits; in the data active = inhibition above about 40%
Full FLuc ctr: full-length luciferase inhibition in Mdm2/MdmX counter-screen; shares compounds with Mdm2 MdmX PPI; SaOS-2 full-length luciferase counterscreen, luminescence; inhibition, % at 8 µM; 6,200 compounds, 77% hits;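 active = mean inhibition at 8 µM reaching about 37%, which flags the compound as non-specific, limit read from the data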;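 note: p53-null SaOS-2 cells with luciferase driven by a doxycycline-inducible promoter; compound on cells about two nights before reading with doxycycline added after day one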
An asterisk follows results filed as active; . = not tested or not shown. Compounds with a hit are over-represented: about 3.6% of the library has one in this group of screens.

SMILES | Mdm2 MdmX PPI | LGR2 inh | CF NFkB block | Peg3 promoter | HSP90 inh | KKLEB tox | Mdm2 MdmX conf | Full FLuc ctr
O=C(N/N=C/c1cn(-c2cccs2)nc1-c1ccccc1)c1ccccc1O | 62.5* | 73.7* | 15.4 | -101.6 | 6.1 | -1.8 | 15.3 | .
O=C(C[C@H]1CC[C@@H]2[C@H](COC[C@H](O)CN2Cc2ccccc2)O1)NCc1ccccc1Cl | . | -8.1 | . | . | . | . | . | .
CCN1[C@@H]2c3ccc(-c4ccncc4)c(=O)n3C[C@@H]2[C@@H](CO)[C@@H]1C(=O)NCCc1cn(C)cn1 | . | 1.6 | . | . | . | . | . | .
CCn1c(=O)cc(SCC(=O)N2CCN(C(=O)c3ccco3)CC2)c2ccccc21 | 53.2* | -3.0 | -58.1 | -21.2 | 0.5 | -5.6 | 32.1 | .
C[C@@H]1CN([C@H](C)CO)C(=O)Cc2cc(NS(=O)(=O)c3ccc(Cl)cc3)ccc2O[C@H]1CN(C)Cc1ccc(C(F)(F)F)cc1 | 89.6* | 5.7 | 13.6 | 36.1 | . | -18.8 | 62.2* | 55.0*
Cc1ccc(CC(=O)NCc2ccc(F)cc2)cc1 | 58.1* | -8.7 | 22.3 | 5.2 | 3.2 | -20.4 | 48.0* | 59.3*
Cc1ccccc1OCCn1cc(/C=C(\C#N)C(=O)NCc2ccco2)c2ccccc21 | 43.3 | -10.5 | 39.4 | 31.0 | -5.2 | -47.2 | . | .
C[C@@H]1CN([C@H](C)CO)C(=O)c2cc(-c3ccccc3)cnc2O[C@H]1CN(C)Cc1ccc(C(=O)O)cc1 | . | 15.2 | . | . | . | . | . | .
COc1cc(NC(C)=O)ccc1NC(=O)c1cc2ccccc2o1 | -10.4 | 0.7 | 16.9 | -193.2 | 2.7 | -5.7 | . | .
CC(=O)OC[C@]12CC[C@H]3[C@@](C)(CC[C@H]4C(C)(C)CCC[C@]34C)[C@@H]1C[C@@H](C1=CC(=O)O[C@@H]1OC(C)=O)O2 | 100.5* | . | . | . | . | . | 98.7* | 2.2
COC(=O)c1c(-c2ccc(C)cc2)csc1NC(=O)c1c(-c2ccccc2)noc1C | 79.0* | . | . | . | -0.7 | . | 80.1* | 38.9*
CCNC(=O)[C@@H]1[C@@H](CO)[C@@H]2Cn3c(ccc(-c4cncnc4)c3=O)[C@@H]2N1Cc1ccc2c(c1)OCO2 | . | -12.9 | . | . | . | . | . | .
Cc1ccc(NC(=O)c2nc(S(=O)(=O)Cc3ccccc3C)ncc2Cl)cc1C | 100.2* | 2.7 | 99.0* | 108.1* | 3.3 | -97.6* | 70.3* | 52.1*
N#CC1=C(N)Oc2c(ccc3ccccc23)C1c1cccs1 (stereo unspecified) | -27.0 | . | . | . | 2.8 | . | . | .
NC1=NC2(CCCCC2)N=C(Nc2ccc(F)cc2F)N1 | 1.6 | . | 1.4 | -6.6 | -6.2 | 7.6 | . | .
O=C(CCN1C(=O)c2ccccc2S1(=O)=O)Nc1cc(Cl)ccc1Cl | 17.3 | -3.0 | 8.1 | -28.4 | . | -13.0 | . | .
COc1ccc(C(=O)NNC2=C(C(=O)C(F)(F)F)CCC2)cc1 | 68.1* | -0.9 | 20.5 | -3.5 | 1.7 | -15.8 | 38.2 | 97.1*
CC1CCC(C(C)C)C(OC(=O)C[n+]2cc(-c3ccc(Cl)cc3)n3c2CCCCC3)C1 (stereo unspecified) | 85.2* | 39.9 | 26.3 | 45.3 | 11.6 | -16.1 | 74.3* | 36.5*
CCOc1ccccc1NC(=O)c1cccc(NC(=O)c2ccco2)c1 | 62.3* | . | 2.0 | 14.1 | -0.8 | 3.1 | 67.1* | 63.5*
COc1ccc(CN2C(=O)/C(=C/c3ccncc3)SC2=S)cc1 | 75.3* | 11.3 | 45.4 | 67.5* | 1.0 | -18.2 | 76.5* | 38.6*
CO[C@@H]1CN(C)C(=O)c2cc(NC(=O)C3CC3)ccc2OC[C@H](C)N(C(=O)c2ccncc2)C[C@H]1C | . | -1.3 | . | . | . | . | . | .
COc1ccc(C(=O)OCC(=O)c2ccc(CNC(C)=O)s2)cc1 | 11.1 | -35.8 | 0.2 | -38.0 | . | -0.5 | . | .
Cc1cc(Br)ccc1NC(=O)CNC(=O)CN1C(=O)NC2(CCCCCC2)C1=O | -10.9 | 8.8 | 0.4 | 10.5 | -0.2 | -0.4 | . | .
C[C@@H]1CN([C@@H](C)CO)S(=O)(=O)c2ccc(-c3ccccc3)cc2O[C@H]1CN(C)C(=O)C1CC1 | . | 7.6 | . | . | . | . | . | .
Cc1cccc(-c2cc(NC=O)c3ncc(-c4cccc(C(=O)N(C)C)c4)n3c2)c1 | . | -6.3 | 18.6 | 25.7 | . | -10.9 | . | .
SMILES | Mdm2 MdmX PPI | LGR2 inh | CF NFkB block | Peg3 promoter | HSP90 inh | KKLEB tox | Mdm2 MdmX conf | Full FLuc ctr
C[C@@H]1CCCCO[C@H](CN(C)C(=O)c2ccncc2)[C@H](C)CN([C@@H](C)CO)C(=O)c2cc(NS(=O)(=O)c3cn(C)cn3)ccc2O1 | . | -7.6 | . | . | . | . | . | .
Cc1ccc(CN2CCC(c3cc(-c4ccc(Cl)cc4)n[nH]3)CC2)cc1 | 64.0* | 19.8 | 0.0 | 30.8 | -0.5 | -11.5 | 36.1 | 74.0*
CN(NC(=O)c1cccc(Cl)c1)c1nc(-c2ccccc2)nnc1C(F)(F)F | 58.8* | . | 5.4 | 34.0 | 1.1 | -4.4 | 56.6* | 53.4*
CO[C@H]1CN(C)C(=O)c2cc(NC(=O)Nc3ccccc3)ccc2OC[C@H](C)N(C(=O)CN(C)C)C[C@@H]1C | . | 15.4 | . | . | . | . | . | .
CCC(=O)N(C)C[C@@H]1Oc2cc(-c3ccccc3C)ccc2S(=O)(=O)N([C@H](C)CO)C[C@H]1C | . | 6.9 | . | . | . | . | . | .
Cc1cc(C(=O)Nc2cccc3c2O[C@@H](CN(C)C(=O)NC2CCCCC2)[C@H](C)CN([C@@H](C)CO)C3=O)n(C)n1 | . | -19.2 | . | . | . | . | . | .
CC[C@]12c3[nH]c4ccc(OC)cc4c3CCN1C(=O)C(CC(=O)NCC13CC4CC(CC(C4)C1)C3)C[C@@H]2C(=O)N1CCN(C(=O)C2CC2)CC1 (stereo partly specified) | 44.8 | 17.4 | 11.2 | -1.3 | . | -4.5 | . | .
CCC(=O)N(C)C[C@H]1Oc2cc(C3=CCCCC3)ccc2S(=O)(=O)N([C@H](C)CO)C[C@@H]1C | . | 3.2 | . | . | . | . | . | .
Cc1ccc(NC(=O)c2cc3ccccc3o2)cc1S(=O)(=O)N(C)C | . | . | 0.7 | -180.5 | -3.6 | -35.3 | . | .
COc1cccc(N2CCN(C(=O)c3ccc(CS(=O)c4ccccc4C)o3)CC2)c1 (stereo unspecified) | 50.9* | -1.9 | 24.5 | -3.6 | 1.1 | -13.1 | 50.5* | 73.8*
O=C1/C(=C\c2cc(Br)cc(Br)c2O)SC(=S)N1Cc1ccccc1 | 91.3* | . | 26.1 | 72.5* | -2.5 | -45.3 | 79.4* | 37.1*
CC(=O)c1ccc(Nc2c3c(nc4ccccc24)CCCC3)cc1 | 45.4 | 8.1 | 8.1 | 31.4 | 2.2 | -17.4 | . | .
COc1ccc2c3c([nH]c2c1)[C@@H](CO)N(C(=O)C1CCOCC1)CC31CCN(C(=O)NC(C)C)CC1 | . | 14.8 | . | . | . | . | . | .
CCCS(=O)(=O)c1ncc(Cl)c(C(=O)Nc2ccc(S(=O)(=O)Nc3ncccn3)cc2)n1 | 7.0 | 3.0 | 20.0 | 13.8 | -1.9 | -1.8 | . | .
